From PubChem BioAssay
TRb-SRC2 inh = qHTS for Inhibitors of the Interaction of Thyroid Hormone Receptor and Steroid Receptor Coregulator 2 | Thyroid hormone receptor beta (Homo sapiens), P10828 | TRbeta-SRC2 peptide binding, fluorescence polarization; receptor liganded with 1 µM T3 | 0.065% of 280,000 active | AID 1469, 2008 | Potency, µM (top dose mostly 106 µM), for inactives: at the highest dose activity change, negative = inhibition, most hits filed as inhibitors;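 further: plate controls were bound peptide for no effect and peptide without receptor for full effect; nearly all actives have a fitted effect of over 50% in size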
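Each compound concentration gave % activity, normalized to unbound and bound Texas Red SRC2 controls, from polarization read after 5 hr ambient incubation with T3-loaded human TRb LBD.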
Tau fluor counter = Counterscreen qHTS for Inhibitors of Tau Fibril Formation, Fluorescence Polarization; tau K18 P301L Alexa594 fluorescence, heparin fibrillization; Potency, µM (top dose mostly 57.7 µM), without a hit: at the highest dose activity change, negative = decrease; 0.93% of 280,000 active; further: nearly all actives have a fitted effect of over 55% in size
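Human tau K18 P301L (15 uM unlabeled, 0.24 uM Alexa 594-labeled) in 100 mM sodium acetate pH 7 with 20 uM heparin, 6 hr at 37 C. ThT 30 uM added, 1 hr ambient; Alexa 594 FP and total fluorescence read at 555/632 nm.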
TexasRed fluor = Total Fluorescence Counterscreen for Inhibitors of the Interaction of Thyroid Hormone Receptor and Steroid Receptor Coregulator 2 | TRb/SRC2 Texas Red total fluorescence interference | Potency, µM (series often up to 106 µM), for inactives: at the top dose fluorescence change, negative = quenching | 0.29% of 280,000 active | AID 1479, 2009; active means well fitted curve in either direction with a large enough effect; inconclusive means small, poorly fitted or top-dose-only effect
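Human TRβ ligand-binding domain (0.6 uM) and Texas Red SRC2 peptide (20 nM) in Tris buffer with 1 uM T3 and 5% DMSO were incubated with pinned compound for 5 hr at ambient temperature. Total fluorescence was computed as S + 2P (555/632 nm).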
Tau fibril ThT = qHTS for Inhibitors of Tau Fibril Formation, Thioflavin T Binding; recombinant tau K18 P301L, heparin-induced fibrillization, ThT fluorescence; 2.1% of 270,000 active; Potency, µM (titrated, usually from 57.4 µM), without a hit: top-dose activity, negative = inhibition, actives largely listed as inhibitors; Microtubule-associated protein tau (Homo sapiens), P10636; further: nearly all actives have a fitted effect of over 55% in size
Target sequence (P10636 561-689 P618L limits assumed): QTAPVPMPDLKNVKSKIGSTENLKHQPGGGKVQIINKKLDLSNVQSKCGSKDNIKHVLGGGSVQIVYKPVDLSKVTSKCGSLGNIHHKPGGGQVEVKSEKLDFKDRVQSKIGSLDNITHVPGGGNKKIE
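Fibril formation assay: tau K18 P301L at 15 uM with trace Alexa 594 label, heparin inducer 20 uM, pH 7 sodium acetate buffer, 37 C for 6 hr; endpoint ThT signal.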
GoLoco inh red = qHTS Assay for Inhibitors of RGS12 GoLoco Motif Activity (Red Fluorophore); Gai1:RGS12 GoLoco peptide FP, rhodamine, 10 min; 0.44% of 230,000 active; Guanine nucleotide-binding protein G(i) subunit alpha-1 (Homo sapiens), P63096; Potency, µM (series often up to 61.6 µM), inactives show at the top dose activity, negative = inhibition, most hits filed as inhibitors; active means well fitted inhibition curve with a large enough effect, not every such curve was filed as active; inactive means no such curve, though single readings can be large or run the other way; further: nearly all actives have a fitted effect of over 30% in size
Target sequence (P63096 whole entry, looked up): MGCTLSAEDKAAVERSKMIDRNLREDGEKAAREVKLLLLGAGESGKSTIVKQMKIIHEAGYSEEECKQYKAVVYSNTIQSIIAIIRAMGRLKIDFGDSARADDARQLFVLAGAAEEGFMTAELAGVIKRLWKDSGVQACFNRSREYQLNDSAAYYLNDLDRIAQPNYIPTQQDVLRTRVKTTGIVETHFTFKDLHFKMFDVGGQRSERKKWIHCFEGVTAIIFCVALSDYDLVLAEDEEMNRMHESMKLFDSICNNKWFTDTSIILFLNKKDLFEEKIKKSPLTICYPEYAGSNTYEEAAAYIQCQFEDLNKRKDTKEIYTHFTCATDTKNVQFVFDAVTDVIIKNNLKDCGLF
Tau fibril FP = qHTS for Inhibitors of Tau Fibril Formation, Fluorescence Polarization; Microtubule-associated protein tau (Homo sapiens), P10636; K18 P301L tau heparin fibrillization, Alexa594 FP, 6 h; Potency, µM (highest dose often 57.7 µM), for inactives: at the top dose activity, negative = inhibition, usual class: inhibitors; 0.39% of 280,000 active; AID 1468, 2008; further: nearly all actives have a fitted effect of over 55% in size
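Human tau K18 […] P301L fragment, 15 uM unlabeled plus 0.24 uM Alexa 594-labeled tau (final), with compound and 20 uM heparin in 100 mM sodium acetate pH 7; 6 hr at 37 C, then Alexa 594 FP read.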
Active calls of the source: *; ? = inconclusive; · = no result given; [ ] = another dose, or the depositor's remark. Rows were chosen to be rich in hits. Some 3.2% of all compounds tested hit in one or more screens of this group. Unless noted, the call rests on the fitted dose curve; in most records, active means well fitted curve in the direction sought with a large enough effect; inconclusive means small, poorly fitted or top-dose-only effect, or another doubt; inactive means no such curve, though single readings can be large; an effect the other way counts as inactive or inconclusive. Unless noted, on the % scale 0 is the no-effect control and ±100 the full control effect; potency means the concentration at half of the fitted maximal effect.

SMILES	TRb-SRC2 inh	Tau fluor counter	TexasRed fluor	Tau fibril ThT	GoLoco inh red	Tau fibril FP
O=C(/C=C/c1ccc(O)c(O)c1)OC(Cc1ccc(O)c(O)c1)C(=O)O (stereo not drawn)	0%	?	-7%	-15%	-38%	-8%
CCc1ccc(C2Sc3ccccc3NC3=C2C(=O)c2ccccc23)cc1 (stereo not drawn)	-2%	2.5µM*[quencher]	-2%	?	·	?
CCCC1=NN(c2ccc([N+](=O)[O-])cc2)C(=O)/C1=C/N(C)C	-7%	-16%	-3%	?	3%	1%
N#C/C(=C\c1ccc(O)c([N+](=O)[O-])c1)c1nc2ccccc2s1	12%	?	-26%	2.2µM*	31%	-1%
CN(C)C(=O)OC1=C(c2ccccc2)Sc2ccccc2-n2cccc21	2%	-23%	-3%	?	-5%	-3%
O=C(/C=C/c1ccc(O)c(O)c1)OCCc1ccccc1	5%	11µM*[quencher]	-21%	?	-6%	?
CCOc1ccc2oc(=O)cc(CN3CCN(C(=O)c4cccc(F)c4)CC3)c2c1	-1%	-25%	-1%	?	·	1%
ClC/C=C/CCl	5%	·	-2%	·	4%	·
Clc1nssc1=Nc1ccc(Br)cc1	-7%	-25%	-2%	13µM*	13%	?
Cc1ccc(NC(=O)C(C)Sc2nc(-c3ccccc3)c(C#N)c(=O)[nH]2)c(C)c1 (stereo not drawn)	-1%	-2%	-18%	0%	·	0%
CS(=O)(=O)N1CCC2(CC1)CN(c1ccccc1)C2	·	·	·	·	-3%	·
N#CC(C#N)=CNCCN1CCN(C=C(C#N)C#N)CC1	·	·	·	·	-2%[14.2 µM]	·
COC(=O)C1=C(C)N(Cc2ccc(C)cc2)C(=O)/C1=C\c1ccc(O)c(OC)c1	-1%	?	3%	14µM*	-26%	?
Oc1csc(Cc2nc(-c3ccccc3F)cs2)n1	0%	?	-3%	14µM*	59%	-4%
O=c1c2c3c(sc2ncn1/N=C/c1ccc([N+](=O)[O-])o1)CCCC3	-3%	?	1%	20µM*	1%	-15%
CCOC(=O)c1c(C(F)(F)C(F)(F)C(F)(F)C(F)(F)F)n[nH]c1C	10%	4%	-4%	1%	10%	14µM*
O=C(NCc1ccccc1)c1nc(-c2ccc(Cl)cc2)n2c1CCCCC2	-4%	0%	20µM*[quencher]	-3%	·	-5%
CCN(CC)c1ccc(C=C2C(=O)OC3(CCCCC3)OC2=O)cc1	14%	-3%	13%	-18%	239%	3%
O=C(c1cc(C(F)(F)F)cc(C(F)(F)F)c1)N1CCC2(CC1)CN(c1ccccn1)C2	·	·	·	·	5%	·
COc1ccccc1N1CCN(c2ncnc3nc[nH]c23)CC1	-5%	-6%	-2%	-13%	-3%	3%
COc1ccc(N=Nc2cnc(C)nc2-c2ccccc2)cc1	1%	?	-2%	18µM*	5%	10%
CCOc1cc(CNc2ccc(O)cc2)cc(Cl)c1OCc1ccccc1	?	16µM*[quencher]	?	?	·	-8%
COc1ccc(NC(=O)Nc2ccc3c(c2)N(C)C(=O)CS3)cc1Cl	3%	6.3µM*[quencher]	0%	?	12%	?
Cc1ccc(C)c(CSc2cn(CCNC(=O)c3cccs3)c3ccccc23)c1	4%	8.9µM*[quencher]	1%	?	·	-12%
